Screens: PubChem, National Center for Advancing Translational Sciences (NCATS)
Sampled rows, rich in hits. Any-hit rate of the full collection: about 12%.
JMJD2A Tudor inh – qHTS Assay for Inhibitors of JMJD2A-Tudor Domain; Lysine-specific demethylase 4A (Homo sapiens), O75164; AlphaScreen JMJD2A-Tudor / H3K4me3 peptide binding; Potency, µM (doses to about 114 µM), without a hit: at the top dose activity change, negative = inhibition, most hits filed as inhibitors; hit rate 4.4% among 390,000; AID 504339, 2011; also: % is scaled to controls: 0 for no effect and ±100 for the full control effect; nearly all actives have a fitted effect of over 50% in size
G9a block – qHTS Assay for Inhibitors of Histone Lysine Methyltransferase G9a; Histone-lysine N-methyltransferase EHMT2 (Homo sapiens), Q96KQ7; G9a H3K9 monomethylation, AlphaScreen, 2 h; Potency, µM (titrated, usually from 102 µM), without a hit: top-dose activity, negative = inhibition, hits mostly inhibitors; hit rate 8.8% among 350,000; AID 504332, 2011; also: % is scaled to controls: 0 for no effect and ±100 for the full control effect; nearly all actives have a fitted effect of over 75% in size
Target sequence (Q96KQ7 913-1193 limits assumed): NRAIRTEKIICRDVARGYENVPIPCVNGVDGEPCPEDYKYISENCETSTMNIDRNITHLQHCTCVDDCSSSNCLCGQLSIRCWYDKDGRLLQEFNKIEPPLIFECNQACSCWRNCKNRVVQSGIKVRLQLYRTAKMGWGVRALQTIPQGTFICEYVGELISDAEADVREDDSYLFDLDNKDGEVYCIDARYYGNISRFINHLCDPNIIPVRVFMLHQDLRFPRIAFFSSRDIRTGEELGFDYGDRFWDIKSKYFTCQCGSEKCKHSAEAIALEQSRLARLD
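AlphaScreen detection with an anti-monomethyl H3K9 antibody quantified product after a 2 h room-temperature reaction containing 500 nM biotinylated H3K9 peptide, 20 µM SAM and 20 nM enzyme, which had been preincubated 15 min with compound.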
L3MBTL1 inh – qHTS Assay for the Inhibitors of L3MBTL1 | Lethal(3)malignant brain tumor-like protein 1 (Homo sapiens), Q9Y468 | AlphaScreen L3MBTL1–H3K9me1 peptide binding | Potency, µM (series often up to 57.1 µM), for the others: at the top dose activity, negative = inhibition, hits mostly inhibitors | hit rate 0.66% among 230,000; also: % is scaled to controls: 0 for no effect and ±100 for the full control effect; nearly all actives have a fitted effect of over 60% in size
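AlphaScreen assay: L3MBTL1 (50 nM final) was preincubated 30 min at room temperature with biotinylated H3(1-15)K9me1 peptide (75 nM final), then 30 min with library compounds; streptavidin donor and nickel chelate acceptor beads (10 ug/mL final) added, 30 min dark.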
BAZ2B block – qHTS Assay for Inhibitors of BAZ2B. AlphaScreen BAZ2B-H3K14Ac peptide displacement. hit rate 4.4% among 360,000. Potency, µM (highest dose often 114 µM), for inactives: at the highest dose activity change, negative = inhibition, usual class: inhibitors. Bromodomain adjacent to zinc finger domain protein 2B (Homo sapiens), Q9UIF8; also: % is scaled to controls: 0 for no effect and ±100 for the full control effect; nearly all actives have a fitted effect of over 60% in size
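AlphaScreen displacement: compounds (up to 110uM) incubated 30 min at room temperature with a preformed 50 nM BAZ2B/50 nM biotinylated H3K14Ac peptide complex in PBS pH 7.4 with Tween-20. Donor and acceptor beads at 10 ug/mL final added, 20 min light-protected before reading.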
HP1b chromo inh – HTS for Inhibitors of HP1-beta Chromodomain Interactions with Methylated Histone Tails; Chromobox protein homolog 1 (Homo sapiens), P83916; AlphaScreen HP1-beta / biotin-H3K9me3 peptide binding; Potency, µM (top dose mostly 114 µM), inactives show at the highest dose activity change, negative = inhibition, actives largely listed as inhibitors; hit rate 0.56% among 390,000; AID 540317, 2011; also: nearly all actives have a fitted effect of over 70% in size
Target sequence (P83916 whole entry, looked up): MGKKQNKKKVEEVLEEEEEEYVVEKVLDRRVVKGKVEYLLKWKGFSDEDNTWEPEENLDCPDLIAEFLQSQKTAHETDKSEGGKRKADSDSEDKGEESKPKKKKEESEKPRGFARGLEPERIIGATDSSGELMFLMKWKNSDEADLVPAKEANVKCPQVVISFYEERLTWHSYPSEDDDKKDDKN
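Compound inhibition of the preformed complex between 50 nM HP1-beta and 50 nM biotinylated H3K9me3 peptide was read by AlphaScreen. Buffer was PBS pH 7.4 with 0.01% Tween-20. Incubations ran 30 min at room temperature, with 10 ug/mL donor/acceptor beads.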
Sfp inh – qHTS Assay for Inhibitors of Bacillus subtilis Sfp phosphopantetheinyl transferase (PPTase). Biochemical Sfp PPTase activity, qHTS. hit rate 3.5% among 310,000. Potency, µM, for the others: largest response in the series, negative = inhibition, most hits filed as inhibitors;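 also: the enzyme is Sfp with the accession as filed and its product quenches rhodamine fluorescence; 0% = enzyme reaction without inhibitor and -100% = no enzyme wells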
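After 15 min at room temperature with compound, 15 nM Sfp received 5 uM rhodamine-CoA plus 12.5 uM BHQ-2-ybbR (50 mM Hepes pH 7.6, 10 mM MgCl2). Rate came from the fluorescence difference over 30 min, ex 525/em 598 nm.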
The depositor's hits bear a star; [ ] = dose if it differs, or a comment. Calls follow the shape of the dose curve; as a rule, active = well fitted curve in the direction sought with a large enough effect; inconclusive = small, poorly fitted or top-dose-only effect, or another doubt; inactive = no such curve, though single readings can be large; an effect the other way counts as inactive or inconclusive. Potency is read from the fitted curve at half-maximal effect.

How did O=C(N/N=C\c1ccc(Cl)cc1)c1sccc1-n1cccc1 do in these assays?
JMJD2A Tudor inh: -12.2%; G9a block: -13.0%; L3MBTL1 inh: 3.0%; BAZ2B block: 3.0%; HP1b chromo inh: 25.6%; Sfp inh: 16.8%

How did COc1cccc2nc(-c3cccs3)nc(NN3C(=O)C=C(C)C3=O)c12 do in these assays?
JMJD2A Tudor inh: -25.5%; Sfp inh: inconclusive

How did O=C1Nc2ccccc2Nc2ccccc21 do in these assays?
JMJD2A Tudor inh: 50.1µM*; G9a block: 14.1µM*; BAZ2B block: inconclusive; HP1b chromo inh: 5.2%; Sfp inh: -20.2%

How did CCCCCn1c(SCC(=O)OC)nc2c1c(=O)[nH]c(=O)n2C do in these assays?
JMJD2A Tudor inh: -18.8%; G9a block: 17.3%; BAZ2B block: 2.0%; HP1b chromo inh: 24.0%; Sfp inh: 20.8%

What do the screens show for `COc1ccc(OC)c(NC(=O)CCc2c(C)nn(-c3ccc(N4CCCC4)nn3)c2C)c1`?
JMJD2A Tudor inh: inconclusive; G9a block: 3.1%[59 µM]; BAZ2B block: inconclusive; HP1b chromo inh: 89.6%

Results for Cc1sc(NC(=O)/C=C/c2ccco2)c(C(=O)O)c1C ?
JMJD2A Tudor inh: -6.0%; G9a block: 44.7µM*; L3MBTL1 inh: inconclusive; BAZ2B block: inconclusive; HP1b chromo inh: 8.7%; Sfp inh: -21.9%

Results for O=C(O)CCCC(=O)Nc1ccccc1SCCS(=O)(=O)c1ccc(Cl)cc1 ?
JMJD2A Tudor inh: -17.4%; G9a block: -32.7%; BAZ2B block: -2.3%; HP1b chromo inh: 28.6%; Sfp inh: 56.2µM*

How did Brc1cc2c(cc1Br)OCCOCCOCCOCCO2 do in these assays?
JMJD2A Tudor inh: 8.91µM*; G9a block: 23.9%; L3MBTL1 inh: 8.6%; BAZ2B block: -23.6%; HP1b chromo inh: -21.7%; Sfp inh: 8.2%

How did CC(C)(C)n1cnc2cc(NCc3ccccc3O)ccc21 do in these assays?
JMJD2A Tudor inh: -35.3%; G9a block: -7.4%; BAZ2B block: inconclusive; HP1b chromo inh: -12.1%; Sfp inh: -2.1%

Results for COc1cccc(CN(Cc2ccco2)C(c2ccc(F)cc2)c2nnnn2C(C)(C)C)c1 (centres undefined) ?
JMJD2A Tudor inh: -13.9%; G9a block: 50.1µM*; L3MBTL1 inh: 7.5%; BAZ2B block: 21.3%; HP1b chromo inh: 46.8%; Sfp inh: -4.4%

What do the screens show for `COCCn1c(-c2ccccc2F)n[nH]c1=S`?
JMJD2A Tudor inh: 35.5µM*; G9a block: inconclusive; L3MBTL1 inh: 2.3%; BAZ2B block: 21.5%; HP1b chromo inh: 44.4%; Sfp inh: -1.4%

What do the screens show for `COc1ccc(NC(=O)C/C(C)=N/NC(=O)C(=O)Nc2cccc(Cl)c2C)c(OC)c1`?
JMJD2A Tudor inh: -15.6%; G9a block: 56.2µM*; BAZ2B block: 26.9%; HP1b chromo inh: 33.9%; Sfp inh: 14.6%

What do the screens show for `COc1ccc(-c2nnc3n2N=C(c2ccc(OC)c(OC)c2)CS3)c(OC)c1`?
JMJD2A Tudor inh: -15.2%; Sfp inh: 3.0%

How did S=C1NC=NC2N=CNC12 (centres undefined) do in these assays?
G9a block: 22.4µM*; Sfp inh: 14.1µM*

How did COCCn1nnnc1C(c1cc2ccc(OC)cc2[nH]c1=O)N1CCN(C2CCCCC2)CC1 (centres undefined) do in these assays?
JMJD2A Tudor inh: -15.1%; G9a block: 8.5%[59 µM]; L3MBTL1 inh: -2.8%; BAZ2B block: -26.1%; HP1b chromo inh: 5.3%; Sfp inh: -6.0%

What do the screens show for `COc1ccc(CN(C)CC(=O)Nc2sc3c(c2C#N)CCC3)cc1OC`?
JMJD2A Tudor inh: -24.2%; G9a block: inconclusive; L3MBTL1 inh: inconclusive; BAZ2B block: inconclusive; HP1b chromo inh: 15.5%; Sfp inh: 7.4%

How did CC1CCN(C(=O)COC(=O)c2cc([N+](=O)[O-])ccc2N2CCOCC2)CC1 do in these assays?
JMJD2A Tudor inh: -5.5%; G9a block: -5.8%[0.501 µM]; L3MBTL1 inh: 2.5%; BAZ2B block: 8.6%; HP1b chromo inh: 9.3%

What do the screens show for `Cc1ccc(-n2cc(CNCCCN3CCCC3=O)c(-c3ccc(F)cc3)n2)cc1`?
JMJD2A Tudor inh: -14.7%; L3MBTL1 inh: 6.7%; BAZ2B block: -1.8%; HP1b chromo inh: 27.4%; Sfp inh: -1.4%

What do the screens show for `O=C(COc1ccccc1)NCC(=O)N1CCCC1`?
JMJD2A Tudor inh: -2.8%; G9a block: 7.2%; BAZ2B block: -2.6%; HP1b chromo inh: 14.2%; Sfp inh: 23.8%

What do the screens show for `O=C(COc1c(Br)cc(Br)c2cccnc12)N1CCCCC1`?
JMJD2A Tudor inh: -10.6%; G9a block: 8.1%; L3MBTL1 inh: -29.7%; BAZ2B block: inconclusive; HP1b chromo inh: 37.4%; Sfp inh: -1.3%

Results for CCNC(=O)COC(=O)C1CCC(=O)N(c2ccc(OC)cc2)C1c1ccc(OC)cc1 (centres undefined) ?
JMJD2A Tudor inh: -18.0%; G9a block: -4.9%[59 µM]; BAZ2B block: 30.8%; HP1b chromo inh: 20.7%; Sfp inh: 12.4%

Results for FC(F)(F)c1ccccc1-c1cncnc1NCc1cccnc1 ?
G9a block: -4.3%[0.501 µM]; Sfp inh: 2.0%

Results for CCOC(=O)c1cc(-c2ccc(OC)cc2)n(CCC(=O)NCCc2ccccc2)c1C ?
JMJD2A Tudor inh: inconclusive; G9a block: -34.8%[59 µM]; BAZ2B block: -32.2%; HP1b chromo inh: -9.9%

Results for CCOC(=O)c1[nH]c(C)c(/C(O)=C2\C(=O)C(=O)N(CCN3CCOCC3)C2c2cccs2)c1C (centres undefined) ?
JMJD2A Tudor inh: inconclusive; G9a block: 44.7µM*; L3MBTL1 inh: -2.9%; BAZ2B block: -8.1%; HP1b chromo inh: 12.2%; Sfp inh: 1.0%

Results for CC1CCC(NC(=S)NCCN(C)C)CC1 (centres undefined) ?
JMJD2A Tudor inh: 7.94µM*; G9a block: 39.8µM*; L3MBTL1 inh: -5.5%[11.4 µM]; BAZ2B block: 50.1µM*; HP1b chromo inh: 3.2%; Sfp inh: inconclusive

What do the screens show for `CCC(C)S(=O)(=O)c1oc(-c2cccs2)nc1S(=O)(=O)c1ccccc1` (centres undefined)?
JMJD2A Tudor inh: -19.8%; G9a block: 17.8µM*; BAZ2B block: -7.9%; HP1b chromo inh: 47.4%
